Assay outcomes (PubChem BioAssay)
The list is not random: actives were taken first. Their share in the collection is about 3.5%.
TbPYK inhibitor = inhibitors of Trypanosoma brucei pyruvate kinase; Q57TT1; TbPYK enzyme, Kinase-Glo Plus ATP luminescence, 45 min; Potency, µM (titrated, usually from 76.8 µM), actives largely listed as inhibitors; hit rate 0.12% among 410,000; note: nearly all actives have a fitted effect of over 50% in size
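Assay buffer: 50 mM TEA pH 7.2, 100 mM KCl, 10 mM MgCl2, 0.05% BSA, 0.01% Tween-20. Pyruvate kinase from T. brucei plus substrate met compound, then ADP (130 uM final). Luminescence was read post 45 min RT.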
Sm TGR block = S. mansoni TGR enzyme inhibition; Q962Y6; purified TGR, DTNB reduction, TNB absorbance 405 nm; Potency, µM (top dose mostly 114 µM), hits mostly inhibitors; hit rate 3% among 360,000; AID 485364; note: nearly all actives have a fitted effect of over 60% in size
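TGR 20 nM + NADPH 100 uM (dispensed conc.), cpd preinc 15 min RT; start with NADPH (500 uM addition) then DTNB (15 mM addition). Kinetic TNB absorbance, 405 nm filter. Four-parameter Hill fit across titration.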
FBPA Giardia inh = inhibitors of Giardia lamblia fructose-1,6-bisphosphate aldolase; hit rate 0.71% among 290,000; Potency, µM (series often up to 59.6 µM), hits mostly inhibitors; A8B2U2; purified Giardia FBPA; note: nearly all actives have a fitted effect of over 55% in size
Target sequence (A8B2U2 whole entry, looked up): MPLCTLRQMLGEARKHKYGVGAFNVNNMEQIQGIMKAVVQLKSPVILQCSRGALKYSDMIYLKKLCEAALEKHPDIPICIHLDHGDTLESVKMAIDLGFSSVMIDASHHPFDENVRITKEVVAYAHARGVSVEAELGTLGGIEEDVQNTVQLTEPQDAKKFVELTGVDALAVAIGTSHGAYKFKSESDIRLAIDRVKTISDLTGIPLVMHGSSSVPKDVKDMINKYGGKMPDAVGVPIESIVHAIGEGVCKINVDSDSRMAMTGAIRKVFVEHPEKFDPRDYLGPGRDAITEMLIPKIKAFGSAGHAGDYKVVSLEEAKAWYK
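40 nM FBPA preincubated 10 min at RT with compound (up to 57.5 uM final), then substrate plus GAPDH/TPI/NAD/arsenate coupling and diaphorase/resazurin added. Fluorescence read after 20 min at RT, 525/598 nm.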
RE007 growth inh = less growth of the S. pombe RE007 Vpr strain | S. pombe RE007 Vpr strain, BacTiter-Glo ATP luminescence, 24 h | Potency, µM (highest dose often 92.2 µM), most hits filed as inhibitors | hit rate 0.21% among 360,000 | AID 651644; active = well fitted falling curve with a large enough effect; inconclusive = small, poorly fitted or top-dose-only effect; inactive = no such curve, though single readings can be large or run the other way; note: nearly all actives have a fitted effect of over 50% in size
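Fission yeast strain RE007, carrying one chromosomally integrated HIV-1 vpr copy, was seeded at OD 0.01 in PMG+AL medium with 23 nL pinned compound. After 24 h at 30 °C and 99% humidity, viability was read by BacTiter-Glo luminescence.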
LmPK inh = inhibitors of Leishmania mexicana pyruvate kinase; Q27686; purified LmPK, Kinase-Glo ATP luminescence, 1 h; Potency, µM (top dose mostly 57.5 µM), hits mostly inhibitors; hit rate 0.37% among 290,000; AID 1721
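0.1 nM LmPK, 0.5 mM PEP, 0.1 mM ADP; 50 mM imidazole pH 7.2, 7 mM MgCl2, 50 mM KCl; 1 h RT. Kinase-Glo luminescence readout, normalized to no-enzyme (full inhibition) and uninhibited wells.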
NS1 function inh = influenza NS1 inhibition | Potency, µM (doses to about 46.1 µM) | hit rate 0.4% among 270,000 | AID 2326; calls by dose curve; note: actives are rising curves; nearly all actives have a fitted effect of over 50% in size
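Growth recovery, yeast-based: influenza A NS1 expressed in S. cerevisiae causes slow growth, and suppressors are detected by OD600. The parent strain without NS1 is used as positive control.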
Each line names hits and unclear results; the compound was inactive in the other large screens. Unless noted, calls come from the whole dose curve; as a rule, active = well fitted curve in the direction sought with a large enough effect; inconclusive = small, poorly fitted or top-dose-only effect, or another doubt; inactive = no such curve, though single readings can be large; an effect the other way counts as inactive or inconclusive.

CC(=O)C(Cc1ccccc1)NC(=O)CCl (stereo not drawn)	Sm TGR block inconclusive (no result: NS1 function inh)
O=C(Nc1cccc(C(=O)O)c1)/C(=C\c1ccco1)NC(=O)c1ccc(Br)o1	TbPYK inhibitor inconclusive, Sm TGR block 50.1µM
Cc1ccc(CN(C(=O)COc2cccc([N+](=O)[O-])c2)c2ccccn2)cc1	none (no result: FBPA Giardia inh, RE007 growth inh, LmPK inh, NS1 function inh)
Cc1ccccc1CS(=O)(=O)c1ccc(C(=O)N2CCC(C)CC2)cc1[N+](=O)[O-]	Sm TGR block 89µM (no result: NS1 function inh)
CC1CCN(C(=O)c2ccc(S(=O)(=O)Cc3cccc(F)c3)c([N+](=O)[O-])c2)CC1	Sm TGR block 3.5µM
O=C(NCCc1ccc(F)cc1)C(=O)NCC(c1ccco1)S(=O)(=O)c1ccccc1 (stereo not drawn)	none (no result: FBPA Giardia inh, RE007 growth inh, LmPK inh, NS1 function inh)
CCN(C(=O)COC(=O)CNC(=O)c1ccccc1C)C1=CCCCC1	none (no result: FBPA Giardia inh, LmPK inh, NS1 function inh)
COc1ccccc1CCNC(=O)C(=O)NCC(c1cccs1)S(=O)(=O)c1ccc(F)cc1 (stereo not drawn)	none (no result: FBPA Giardia inh, RE007 growth inh, LmPK inh, NS1 function inh)
CCCOCc1cc(CN2CCN(c3ccccc3OC)CC2)c(O)c2ncccc12	Sm TGR block 39.8µM (no result: FBPA Giardia inh, RE007 growth inh, LmPK inh, NS1 function inh)
C/C(=N/NS(=O)(=O)c1ccc(Br)cc1)c1c[nH]c2ccccc12	Sm TGR block 40µM (no result: FBPA Giardia inh)
Cc1ccc(C2=Nc3ccccc3N(CC(=O)Nc3ccccc3C)C(=O)C2)cc1C	none (no result: FBPA Giardia inh, RE007 growth inh, LmPK inh, NS1 function inh)
Cc1ccc(S(=O)(=O)N2CCCN(Cc3nc4ccccc4c(=O)[nH]3)CC2)cc1	Sm TGR block 44.7µM (no result: FBPA Giardia inh, LmPK inh, NS1 function inh)
CC(C)c1ccc(NC(=O)CSC2=Nc3ccccc3C3=NC(CCC(=O)NCc4cccs4)C(=O)N23)cc1 (stereo not drawn)	none (no result: FBPA Giardia inh, RE007 growth inh, LmPK inh, NS1 function inh)
CCOCCCNc1ncnc2c1cnn2-c1ccc(C)c(C)c1	none (no result: FBPA Giardia inh, RE007 growth inh, LmPK inh, NS1 function inh)
O=C(CCl)NC(Cc1ccccc1)c1ccccc1 (stereo not drawn)	Sm TGR block 22.4µM
Cc1ccc(OCC(=O)c2ccc(Cl)s2)c([N+](=O)[O-])n1	Sm TGR block 3.55µM, FBPA Giardia inh inconclusive (no result: NS1 function inh)
CCN(c1ccc(C)cc1C)S(=O)(=O)c1nnc(NC(=O)c2ccco2)s1	Sm TGR block 50.1µM
C[n+]1c2ccccc2nc2ccc(NCCO)cc21	TbPYK inhibitor inconclusive, Sm TGR block 10µM, FBPA Giardia inh inconclusive, RE007 growth inh 3.55µM
CCc1ccc(-c2nn(CC(=O)Nc3ccccc3)c3c2cnc2ccc(F)cc23)cc1	none (no result: FBPA Giardia inh, RE007 growth inh, LmPK inh, NS1 function inh)
CNC(=O)COC(=O)c1ccc(-c2nc3ccccc3s2)s1	LmPK inh 14.1µM
Cc1ccc2ncc(C(=O)NC(C)c3ccccc3)c(=O)n2c1 (stereo not drawn)	none (no result: FBPA Giardia inh, RE007 growth inh, LmPK inh, NS1 function inh)
O=c1[nH][nH]c2c(N=Cc3ccccc3O)ccc(F)c12	Sm TGR block 0.398µM, FBPA Giardia inh 6.29µM
CCC1CN(C(=O)N2CCC(C(=O)N3CCN(c4cc(C)ccc4C)CC3)CC2)c2ccccc2O1 (stereo not drawn)	none (no result: FBPA Giardia inh, RE007 growth inh, LmPK inh, NS1 function inh)
O=[N+]([O-])c1cc(-c2nc(-c3ccco3)no2)ccc1NCc1ccccc1	Sm TGR block 35µM (no result: FBPA Giardia inh, RE007 growth inh, LmPK inh, NS1 function inh)
Cc1ccc(C)n1-c1ccc(C(=O)/C=C/N(C)C)cc1	Sm TGR block 31.6µM (no result: NS1 function inh)
CC1(C)Oc2ccc3ccc(=O)oc3c2C(N2CCCCC2)C1O (stereo not drawn)	Sm TGR block 35.5µM
Cc1cc(NC(=O)COc2cccc([N+](=O)[O-])c2)no1	Sm TGR block 44.7µM (no result: FBPA Giardia inh)
COC(=O)C1=C(O)/C(=C/c2cccc(OC)c2O)N=C1C	LmPK inh 25µM
CN(C)CCN(C(=O)CCS(=O)(=O)c1ccccc1)c1nc2c(F)cccc2s1	Sm TGR block inconclusive
CCc1nn2c(=O)c(S(=O)(=O)Nc3ccc(C)c(C)c3)c(C)nc2s1	none (no result: FBPA Giardia inh, RE007 growth inh, LmPK inh, NS1 function inh)
Cc1ccn2c(=O)cc(COc3ccc(NC(=O)COc4ccccc4)cc3)nc2c1	none (no result: FBPA Giardia inh, RE007 growth inh, LmPK inh, NS1 function inh)
CCN(CC)c1cc(C)c2cc(NC(=O)/C=C/c3cc(OC)c(OC)c(OC)c3)ccc2n1	none (no result: FBPA Giardia inh, RE007 growth inh, LmPK inh, NS1 function inh)
CCc1ccc(-n2c(SCc3cccc(F)c3)nc3[nH]ncc3c2=O)cc1	none (no result: FBPA Giardia inh, RE007 growth inh, LmPK inh, NS1 function inh)
COc1ccc(-c2nc3cnc(OC)nc3n(Cc3cccs3)c2=O)cc1	none (no result: Sm TGR block, RE007 growth inh, LmPK inh, NS1 function inh)
c1ccc(-c2csc(Nc3ccc4c(c3)OCO4)n2)cc1	none (no result: Sm TGR block, FBPA Giardia inh, LmPK inh, NS1 function inh)
O=C(CSc1nnc(-c2ccco2)o1)c1ccc(F)c(F)c1	none
